PubChem BioAssay (NCI)
The panel holds about 83,000 compounds, 20% with a hit somewhere; the sample as a whole holds those more often.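 Growth was measured after 48 h exposure to one concentration of compound in 96-well plates. Values under 10 count as active.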 Unmarked numbers belong to inactive results. Active and inactive are the calls of the source.

How the values were obtained:
Experiment in all cases: NCI-60 one-dose screen, 48 h (100 = growth as untreated, 0 = no growth, -100 = all killed)
Settings in all cases: 10 µM unless noted
[1] = system: HCT-15 colon
[2] = system: HT29 colon
[3] = system: SNB-75 CNS
[4] = system: SNB-19 CNS
[5] = system: U251 CNS
[6] = system: PC-3 prostate
[7] = system: SK-MEL-5 melanoma
[8] = system: UACC-62 melanoma
[9] = system: LOX IMVI melanoma
[10] = system: SK-MEL-28 melanoma

Cc1nn(-c2nc3ccccc3[nH]2)c2c1C(c1ccc(OCc3ccc(F)cc3)cc1)CC(=O)N2 (stereo not given)
growth [1]: 41.5%
growth [2]: 70.1%
growth [3]: 48.3%
growth [4]: 64.9%
growth [5]: 41.6%
growth [6]: 43.8%
growth [7]: 68.3%
growth [8]: 61.3%
growth [9]: 28%
growth [10]: 63%

C=CCN1C(=O)c2cccc3c(-c4ccc5c(c4)ncn5C4CCCCC4)ccc(c23)C1=O
growth [1]: 44.9%
growth [2]: 23.4%
growth [3]: 50.2%
growth [4]: 76.1%
growth [5]: 52%
growth [6]: 22.8%
growth [7]: -27.8% (active)
growth [8]: 44%
growth [9]: 50.3%
growth [10]: 76.7%

CNS(=O)(=O)Nc1nccc(Cc2c(C)c3ccc(Oc4ncccn4)cc3oc2=O)c1F
growth [1]: 63.7%
growth [2]: 10.4%
growth [3]: 78.1%
growth [4]: 63.7%
growth [5]: 54.8%
growth [6]: 101%
growth [7]: 23.1%
growth [8]: 4.49% (active)
growth [9]: 25.6%
growth [10]: 8.61% (active)

NC1=Nc2cc(OCCCN3Cc4ccccc4C3)c(OCC3CC3)cc2C12CCCC2
growth [1]: 25.1%
growth [2]: 5.45% (active)
growth [3]: 60.3%
growth [4]: 82.4%
growth [5]: 49.5%
growth [6]: 45.4%
growth [7]: -11% (active)
growth [8]: 45.7%
growth [9]: 8.85% (active)
growth [10]: -44% (active)

CN1C/C=C\CCOc2cccc(c2)-c2ccnc(n2)Nc2cccc(c2)C1
growth [1]: -16.9% (active)
growth [2]: -16.8% (active)
growth [3]: -98.6% (active)
growth [4]: 0.69% (active)
growth [5]: -52.9% (active)
growth [6]: -41.9% (active)
growth [7]: -95.1% (active)
growth [8]: -62.7% (active)
growth [9]: -79.4% (active)
growth [10]: -76% (active)

Cn1cc(-c2[nH]c3cc(NC(=O)[C@H](N)C4CCCCC4)cc4c3c2C=NNC4=O)cn1
growth [1]: 20.1%
growth [2]: -11.1% (active)
growth [3]: -70.2% (active)
growth [4]: -24.4% (active)
growth [5]: -83.3% (active)
growth [6]: 7.2% (active)
growth [7]: -36.6% (active)
growth [8]: 26.1%
growth [9]: -73.4% (active)
growth [10]: -70% (active)

CC(=O)OC1Oc2ccccc2-c2oc(=O)c(-c3cc4ccc(N(C)C)cc4oc3=O)cc21 (stereo not given)
growth [1]: 46.2%
growth [2]: 72.4%
growth [3]: 71.1%
growth [4]: 48.2%
growth [5]: 48.3%
growth [6]: 34.8%
growth [7]: 18.8%
growth [8]: 67.3%
growth [9]: 43.2%
growth [10]: 103%

Cc1c(Cn2c(C)nc3c(C(=O)O)cc(N4CCOCC4)cc32)cccc1C(F)(F)F
growth [1]: 44.5%
growth [2]: 69.5%
growth [3]: 61.3%
growth [4]: 118%
growth [5]: 104%
growth [6]: 68.2%
growth [7]: 104%
growth [8]: 65.5%
growth [9]: 101%
growth [10]: 80.9%

O=C1C=CC2(NN=C(c3ccccc3)N2c2cccc(Cl)c2)c2cccc(O)c21 (stereo not given)
growth [1]: 23.8%
growth [2]: 79.3%
growth [3]: 57.5%
growth [4]: 43.9%
growth [5]: 24.1%
growth [6]: 32.7%
growth [7]: -54.6% (active)
growth [8]: 3.48% (active)
growth [9]: 3.66% (active)
growth [10]: 35.8%

Clc1ccc2c(NCCCNCc3ccc4c(c3)OCO4)ccnc2c1
growth [1]: 13.2%
growth [2]: 4.6% (active)
growth [3]: 96.2%
growth [4]: 88.7%
growth [5]: 10.6%
growth [6]: 51.6%
growth [7]: -96% (active)
growth [8]: 89.8%
growth [9]: 8.83% (active)
growth [10]: 51.2%

Cn1cc(-c2ccc(F)c(C(F)(F)F)c2)nc1C1CCN(c2ncnc3[nH]ncc23)CC1
growth [1]: 70%
growth [2]: 60.8%
growth [3]: -15% (active)
growth [4]: 52.5%
growth [5]: 48%
growth [6]: 71%
growth [7]: 95.1%
growth [8]: 75.7%
growth [9]: 69.4%
growth [10]: 86.2%

CC1(O)CCC(Nc2cc(-c3ccc(C(F)(F)F)cc3)c(C#N)c3nc4ccccc4n23)CC1 (stereo not given)
growth [1]: 58.6%
growth [2]: 60.7%
growth [3]: 41.4%
growth [4]: 70.3%
growth [5]: 67.9%
growth [6]: 35.5%
growth [7]: 5.75% (active)
growth [8]: 77.1%
growth [9]: 55%
growth [10]: 89.3%

Clc1ccc(/C=C/c2cc(N3CCOCC3)c3cc(Cl)c(Cl)cc3n2)cc1
growth [1]: 97.4%
growth [2]: 93.1%
growth [3]: 69.7%
growth [4]: 108%
growth [5]: 81.4%
growth [6]: 37.2%
growth [7]: 93.9%
growth [8]: 98.6%
growth [9]: 99.6%
growth [10]: 105%

CNC(=O)c1cc(Oc2ccc(NC(=O)Nc3cc(C(C)(C)C)nn3-c3ccc4ncccc4c3)c(F)c2)ccn1
growth [1]: -12.9% (active)
growth [2]: -45.3% (active)
growth [3]: -94% (active)
growth [4]: 1.45% (active)
growth [5]: -21.7% (active)
growth [6]: -23.6% (active)
growth [7]: -83.5% (active)
growth [8]: -52% (active)
growth [9]: -72.9% (active)
growth [10]: -45.5% (active)
